Measurements reported in PubChem BioAssay AID624263 (National Center for Advancing Translational Sciences (NCATS), 2012).
Where “and” joins values, the source holds several entries; their conditions need not be identical. Equal entries are not always repeated. Hit rate of the full screen: of about 410,000 compounds, about 820 (0.2%) were called active. Not shown: some 2% with an inconclusive outcome. The call rests on the fitted dose curve; in most records, active means well fitted activation curve with a large enough effect; inconclusive means small, poorly fitted or top-dose-only effect; inactive means flat fitted curve, though single readings scatter; cell line not stated here. The entries come from a sample that favours actives as a whole. Some structures have more than one record in an assay (separate samples or runs), and their calls can disagree.

Experiment: A Quantitative High throughput Screen to Identify Chemical Modulators of PINK1 Expression; further: nearly all actives have a fitted effect of over 65% in size; on activation (PINK1 increase): % of control where 0% means no effect
Conditions: PINK1 immunofluorescence, high-content cytometry, 24 h; series mostly up to 76.6 µM; activation (PINK1 increase): at the top concentration
Excerpt: The overall goal of this project is to develop new tools for understanding and treating the mitochondrial basis for neurodegenerative disease such as Parkinson's disease (PD). The PINK1 campaign was developed from recent data pointing towards mitochondrial dysfunction as a major contributor to dopaminergic neuron loss. The discovery of PINK1/Parkin mediated mitophagy has highlighted the potential for mitochondrial quality control as a novel target for therapeutic intervention. […] A second aim of this project is the development of chemical probes to study the mechanics of mitochondrial quality control. As the PINK1/Parkin mitophagy pathway is a relative recent discovery, no specific chemical probes are available that modulate the process. Presently, only crude tools that cause nonspecific mitochondrial damage are available. To advance the understanding of mitophagy, specific, well characterized chemicals that target various steps of mitophagy regulation need to be developed. New chemical probes may have the ability to dynamically manipulate mitophagy in model organisms such as rodents and zebrafish, advancing our understanding of the process in development and disease. This HTS campaign seeks to discover an activator of PINK1 expression by modulation at the level of post-translational processing.
The PINK1 assay determines the amount and localization of PINK1 protein in a cell using a combination of immunofluorescence and cell staining. The goal of the assay is to determine small molecules that can increase the expression of Pink1 on or inside the cell's mitochondria (ideally without mitochondrial depolarization) using a stable cell line. Since PINK1 protein is rapidly degraded in un-perturbed cells, compounds that induce the enhancement of PINK1 protein expression are identified by determining PINK1 immunofluorescence in conjunction with a mitochondrial, cell, and nuclear marker post fixation. To facilitate rapid high content screening, the primary assay is run in a decision-based HTS mode where compound titration data collected by laser-scanning microplate cytometers is processed and only promising compound series are passed off for high content drill down.
1 Add cells to black, clear-bottom, low-base 1536-well plates 6 uL (250 cells/well)
2 Incubate in TC incubator (12 hours)
3 Pin compounds or DMSO controls 23 nL (5 concentrations per compound set)
4 Dispense CCCP to control columns
5 Incubate in TC incubator 24 hours
6 Aspirate media and fix cells (5 uL of fixative containing nuclear dye)
7 Incubate 15 minutes at RT
8 Wash in PBSTween (12 uL/well)
9 Wash in PBSTriton (12 uL/well)
10 Aspirate wash and add Blocking buffer (4 uL/well)
12 Aspirate block and add primary antibodies 3.5 (uL/well)
13 Incubate 12 hours at 10 degrees C
14 Wash in PBSTween-20 two times (12 uL/well)
15 Aspirate wash and add secondary antibodies (12 uL/well)
17 Wash in PBSTween (12 uL/well)
18 Wash in PBSTween with cell stain (12 uL/well)
19 Read plates on Acumen EX3 and determine Wells2Cells coordinates
Potency means the concentration at half of the fitted maximal effect.

Activation (PINK1 increase), inactive:
O=C(c1cccc(Cn2cccn2)c1)N1CCOc2c(cc(-c3csc4ccccc34)cc2OC2CCOC2)C1 (configuration not stated) 0.191%
Cc1ccc(CNC(=O)Nc2nnc([C@H]3C[C@H](O)[C@@H](CO)O3)s2)cc1 -0.0573%
CCCCN(C)S(=O)(=O)c1ccc(C(=O)Nc2sc3c(c2C(N)=O)CC(C)(C)NC3(C)C)cc1 -2.36%
Cc1cccc(OCC(O)CN2CCN(S(=O)(=O)c3ccc(C)cc3C)CC2)c1 (configuration not stated) 0.654%
Cc1ncc2c(c1CNS(=O)(=O)N(C)C)CCN(C(=O)c1ccccc1F)C2 -0.0214%
O=C1NC(CC(=O)N2CCC(n3c(C4CCC4)nc4cccnc43)CC2)c2ccccc21 (configuration not stated) -0.132%
Cc1cnc(-n2ncc(C(=O)N3CCN(C(C)C)CC3)c2-c2ccco2)nc1-c1ccc(F)cc1 1.72%
COc1ccc(CCNc2ncnc3sc(C(=O)N4CCCC4)c(C)c23)cc1OC -0.358%
CCCS(=O)(=O)NCc1c(C)ncc2c1CCN(C(=O)c1ccc(F)c(F)c1)C2 0.24%
CC(C)Cc1cc(C(=O)NCCc2ccccc2)no1 0.759%
Cc1c(C(=O)NCC2CCCN(C)C2)cnn1-c1nccc(-c2ccco2)n1 (configuration not stated) 0.569%
C(=Nc1ccc(/C=C/c2ccnc3ccccc23)cc1)Nc1ccc(/C=C/c2ccnc3ccccc23)cc1 -0.124%
O=C(N/N=C/c1cccc2cccnc12)[C@H]1C[C@@H]1c1ccccc1 -0.0622%
O=Nc1c(O)cc(O)c2ccccc12 1.49%
N#Cc1ccc[n+](CC(=O)c2ccc(O)c(O)c2)c1 0.262%
COc1cc(=O)n2c(c1C(=O)N(C)Cc1nonc1C)CCN(C(=O)c1ccc(C)cc1C)CC2 -0.189%
CN(C(=O)CSc1nnc(NC(=O)Nc2ccccc2)s1)c1ccccc1 1.45%
Cc1ccc(NC(=O)COC(=O)C2CC2)cc1S(=O)(=O)N1CCOCC1 0.894%
Cc1cc(C(=O)NCC2Cc3cccc(-c4cncnc4)c3O2)c(C)o1 (configuration not stated) 0.573%
O=C(CNS(=O)(=O)c1ccc2ccccc2c1)Nc1ccc(F)c(F)c1F 6.76%
Cc1nn(Cc2ccc(F)cc2)c(C)c1NC(=O)c1cc(CC(C)C)on1 0.475%
O=C(CNc1cccc(S(=O)(=O)N2CCCCC2)c1)Nc1ccccc1F 0.781%
CN(C)c1ccc(C=Nc2ccc(/C=C/c3ccnc4ccccc34)cc2)cc1 -0.636%
OCC(O)C(O)C(O)C(O)C=Nc1ccc(/C=C/c2ccnc3ccccc23)cc1 (configuration not stated) 0.535%
COc1cc(-c2cccnc2)cc2c1OCCN(C(=O)Cc1csc(C)n1)C2 0.58%
Cc1ccc(NC(=O)CCCNC(=O)c2ccc(Cl)cc2)cc1S(=O)(=O)N1CCCCC1 2.17%
C/C=C/NNC(=O)Cc1ccc(OC)cc1 7.35%
COc1ccc(C)cc1N1C(=O)[C@@H]2C[C@H]1CN2Cc1cccc(OC)c1O 0.987%
COC(=O)c1ccccc1-c1cc(C)cc2c1OC(CNC(=O)C1CCOC1)C2 (configuration not stated) -0.262%
Cc1nc2cc(NC(=O)[C@@H]3C[C@@H](Sc4ccccn4)CN3Cc3ccccc3C)ccc2s1 0.376%
Cc1cc(-c2ccnc(-n3ncc(C(=O)NC(C)(C)CO)c3C3CC3)n2)c(C)s1 0.0821%
CC(O)(COc1ccccc1)c1ccc2c(c1)CN(Cc1cn[nH]c1-c1ccc(F)cc1)CCO2 (configuration not stated) -0.0916%
O=C(c1cn(CC2CCCN(Cc3cc4ccccc4s3)C2)nn1)N1CCCC1 (configuration not stated) -0.201%
CCC1(C2CCN(C(=O)c3cccc(F)c3F)CC2)NC(=O)N(CCc2scnc2C)C1=O (configuration not stated) 0.188%
OC(COc1ccc(F)cc1Cl)CN1CCc2ccccc2C1 (configuration not stated) 1.72%
CC(=O)N1CCC(N(C(=O)Nc2ccc(Cl)cc2)C(C)C)CC1 0.539%
CCN(CC)/[N+]([O-])=N/OCOC(=O)Cc1c(C)n(C(=O)c2ccc(Cl)cc2)c2ccc(OC)cc12 -1.4%
CC(=O)c1cccc(NC(=O)CSc2nc3c(c(=O)[nH]2)CCC3)c1 1.26%
COCc1c(C(=O)NC2CCCCC2)cnn1-c1nccc(-c2ccccc2OC)n1 0.512%
O=C(C(=O)N1CCOc2ccc(CN3CCN(Cc4ccccn4)CC3)cc2C1)c1ccccc1 0.0595%
COc1ccccc1-c1ccc(C(=O)N(C)C(C)c2ccon2)c(N2CCN(c3ccccc3F)CC2)n1 (configuration not stated) 1.15%
CCOC(=O)c1c(NC(=O)c2ccc(S(=O)(=O)N(CC)CC)cc2)sc2c1CCCCC2 -1.12%
CN(C)c1ccc(CN2CCOc3ccc(CN4CCC(O)(c5cccnc5)CC4)cc3C2)cc1 -0.177%
COc1ccc2c(c1)NC(=O)C2CC(=O)N1CCOc2c(cc(-c3cnc4ccccc4c3)cc2OC)C1 (configuration not stated) 1.57%
Cc1ccc(-c2ccnc(-n3ncc(C(=O)N(C)Cc4cccc5ncccc45)c3C3CC3)n2)o1 0.511%
COc1ccc2c(c1)c(=Cc1ccc(N(C)C)cc1)c1cc(-c3ccccc3)[n+](C)n12 -1.26%
O=C(NCC1Cc2cc(F)cc(-c3cnccn3)c2O1)C1COc2ccccc2O1 (configuration not stated) 0.603%
COC(=O)[C@@H]1C[C@H](NC(=O)c2ccccc2C(F)(F)F)CN1Cc1cccc(O)c1 0.0682%
CC1(C)Cc2ccccc2-c2c[nH]c(=O)n21 -0.443%
COc1ccc2[nH]cc(CCNc3ncnc4ccc(-c5ccc(C(=O)N(C)C)cc5)cc34)c2c1 1.44%
CCN(CC)c1ccc(/C=C/c2c(C)cnc3ccc(C)cc23)cc1 3.71%
COc1ccc2c(c1)CCc1cnc(-n3ncc(C(=O)NCc4cccnc4)c3C3CC3)nc1-2 0.559%
CN(C)c1ccc(/C=N\Nc2ccc([N+](=O)[O-])cc2[N+](=O)[O-])cc1Cl 0.417%
CCC1CN(CCNC(=O)c2cccnc2C)Cc2cc(OC)ccc2O1 (configuration not stated) -0.526%
Cc1[nH]c2c(C(=O)NCC3Cc4cccc(-c5cccnc5)c4O3)cccc2c1C (configuration not stated) 1.19%
O=[N+]([O-])c1ccccc1N/N=C1\CCc2ccccc21 1.04%
CN(c1ccc2nc3ccccc3c(=O)n2n1)C1CCCCC1 0.372%
CC(C)(C)c1ccc(C(=O)C[n+]2cccc3cc(Cl)ccc32)cc1 5.06%
COc1cc(=O)n2c(c1C(=O)NC(C)c1ccco1)CCN(Cc1cc(C)cc(C)c1)CC2 (configuration not stated) 0.333%
Cn1cccc1C(=O)N1CCC2(CC1)CN(c1cccc(-c3ccccc3)c1)C2 0.654%
CCC1CN(CCNC(=O)c2ccsc2)Cc2cc(OC)ccc2O1 (configuration not stated) -0.839%
COc1cc(C)c(CN2CCc3nnc(C(C)NC(=O)c4cccnc4)n3CC2)cc1C (configuration not stated) 0.397%
O=C(Nc1nnc(S(=O)(=O)N2CCCc3ccccc32)s1)c1cccc(F)c1 2.55%
OCC1CCCN(c2nc3cc4c(cc3cc2CNCc2cccs2)OCO4)C1 (configuration not stated) -0.93%
Cc1cc(-c2ccnc(-n3ncc(C(=O)NCCc4ccncc4)c3C)n2)c(C)s1 0.637%
C(=Nc1ccc(/C=C/c2ccnc3ccccc23)cc1)c1cc2c3c(c1)CCCN3CCC2 -0.851%
Cc1ccc(C(=O)Nc2nc(-c3ccccc3)ns2)cc1 14.4%
CC(=O)c1ccc(NC(=O)C(C)NCc2ccc(Cl)cc2)cc1 (configuration not stated) 0.227%
Cc1nc2cnc(N3CCNCC3)nc2n(Cc2ccc(F)cc2)c1=O -0.606%
COc1c2c(cc3occ(-c4ccc5c(c4)OCO5)c(=O)c13)OC(C)(C)C=C2 1.47%
CC(=O)c1ccc(NC(=O)CSc2nnc(NC(=O)Nc3ccccc3)s2)cc1 -0.057%
CCCCN(C)c1nnc(NC(=O)Nc2ccc(Br)c(C)c2)s1 0.951%
COc1ccc(/C=C/c2ccccn2)cc1OC 1.64%
COc1cc(=O)n2c(c1C(=O)NC(C)c1ccco1)CCN(C(=O)c1cn3ccc(C)cc3n1)CC2 (configuration not stated) 0.949%
COCC1CCCN(Cc2ccc3c(c2)CN(C(=O)c2ccnn2C)CCO3)C1 (configuration not stated) 0.143%
N#Cc1cccc(-c2ccc3ncnc(NCc4cccs4)c3c2)c1 -0.262%
CC(=O)c1ccc(F)c(-c2cc(C)cc3c2OC(CNC(=O)Cc2c[nH]c4ccccc24)C3)c1 (configuration not stated) -0.04%
COc1ccc(Oc2ncc3nc(-c4ccc(F)cc4)c(=O)n(C)c3n2)cc1 -0.15%
Cc1cccc2c3c(ccc12)C1=C(C(=O)C3=O)C(C)CO1 (configuration not stated) 8.81%

Potency, inactive and 28.2 µM (active):
O=C(Nc1nnc(S(=O)(=O)N2CCCCCC2)s1)c1cccc(Br)c1

Potency, active:
CCc1ccc2c(c1)cc(CN(C(=S)Nc1ccccc1Cl)C1CC1)c1nnnn12 12.6 µM
CCCOc1ccc(F)cc1-c1cc(C(=O)Nc2ccc(F)c(Cl)c2)[nH]n1 39.8 µM
CC12CCC(C(=O)N(CCC#N)CCC#N)(CC1=O)C2(C)C (configuration not stated) 5.01 µM
Cc1ccc(C)c(NC(=S)NNC(=S)Nc2ccc(C(C)C)cc2)c1 14.1 µM
CC(C)Cc1cc(C(=O)Nc2cc(Br)ccc2O)no1 44.7 µM
COC(=O)c1sc(NC(=O)c2csc3c2CCCC3)nc1C 10 µM
O=C(N/N=C/c1sc(N2CCCCC2)nc1-c1cccs1)c1cccnc1 20 µM
COc1ccccc1CNC(=O)C1CCN(c2nc3ccccc3o2)CC1 2.82 µM
CC(C)S(=O)(=O)c1csc(NC(=O)Nc2ccc(Cl)cc2)c1Cl 15.8 µM
CN(C)c1ccc(/C=C/c2sc3ccccc3[n+]2C)cc1 44.7 µM
Cn1c(SCC(=O)Nc2cccc(O)c2)nnc1-c1ccc(S(=O)(=O)N2CCOCC2)cc1 14.1 µM
CCCCn1c(SCC(=O)NCCc2ccc(OC)c(OC)c2)nc2c1c(=O)n(C)c(=O)n2C 3.98 µM
Cc1ccc(NC(=O)CCC(=O)N2CCC(c3ccccc3)=N2)cc1S(=O)(=O)N1CCCCC1 11.2 µM
O=c1c2ccccc2nc2n1C1(CCCCC1)Cc1ccccc1-2 4.47 µM
COc1ccc(C2=NOC(C(=O)NCc3ccco3)C2)cc1OC (configuration not stated) 12.6 µM
Cc1ccc(NC(=O)Nc2nnc(-c3ccncc3)s2)cc1 15.8 µM

Potency, inactive:
CC(C)N1C[C@@H](NCc2ccccc2O)C[C@H]1C(=O)N1CCN(c2cccc(C(F)(F)F)c2)CC1
